# In PubChem BioAssay AID588726 (The Scripps Research Institute Molecular Screening Center, 2011):
# The campaign covered roughly 360,000 compounds. About 8,200 (2.3%) were called active. The list comes from a sample in which actives are over-represented; it also holds similar structures and randomly drawn compounds. Unmarked numbers belong to inactive results. Rule as the data show it: active = inhibition above about 27%; inactive = the rest.
# Target: Fructose-bisphosphate aldolase (Mycobacterium tuberculosis (strain ATCC 25618 / H37Rv)) (UniProt P9WQA3)
# Sequence (P9WQA3 whole entry, looked up): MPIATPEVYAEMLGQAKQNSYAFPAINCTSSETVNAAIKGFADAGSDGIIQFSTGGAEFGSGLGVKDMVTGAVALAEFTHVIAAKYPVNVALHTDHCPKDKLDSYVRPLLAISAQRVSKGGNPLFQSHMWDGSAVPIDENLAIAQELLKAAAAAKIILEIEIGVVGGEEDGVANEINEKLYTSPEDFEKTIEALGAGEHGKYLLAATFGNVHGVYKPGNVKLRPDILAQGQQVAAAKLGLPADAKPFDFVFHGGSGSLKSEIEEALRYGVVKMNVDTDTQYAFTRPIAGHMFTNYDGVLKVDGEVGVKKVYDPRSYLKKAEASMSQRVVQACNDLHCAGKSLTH
# Experiment: M. tuberculosis aldolase activity blockers – biochemical, fluorescence, strain H37Rv, primary screen (AID 588726);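 also: 0% = vehicle and 100% = reference inhibitor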
# Conditions: purified M. tuberculosis FBA, fluorescence read-out, at 1 µM, stronger effect = higher value
row,SMILES,inhibition
1,COc1ccccc1NC(=O)COC(=O)COc1ccccc1F,-0.62%
2,CCn1c(=N)c(S(=O)(=O)c2ccc(F)cc2)cc2c(=O)n3ccccc3nc21,20.8%
3,COCCNC(=O)/C(C#N)=C/c1nc(N(C)C)n(-c2ccc(F)cc2)c1Cl,0.71%
4,CC(=O)NC12CC3CC(C1)CC(C(=O)N1CCN(S(=O)(=O)c4cccs4)CC1)(C3)C2,-0.81%
5,Cc1ccc(NC(=O)CCCNC(=O)c2ccc(Cl)cc2)cc1S(=O)(=O)N1CCOCC1,1.07%
6,Cc1ccc(Cc2c(-c3ccc(C)cc3)nc3c4ccccc4ccn23)cc1,4.37%
7,Cc1ccccc1N1CCN(CCCN2C(=O)C3CCCCN3C2=O)CC1 (stereo not given),0.31%
8,COc1ccc2c(C)c(CCC(=O)NC3CC3)c(=O)oc2c1C,162% (active)
9,C[C@H](NC(=O)c1ccccc1Cl)C(=O)OCCOc1cccc(Cl)c1,4.6%
10,Cc1c(NC(=O)C(C)OC(=O)c2ccccc2O)c(=O)n(-c2ccccc2)n1C (stereo not given),-3.77%
11,CCN(CC)c1ccc([N+](=O)[O-])cc1C(=O)O,-17.9%
12,COc1ccc(NC(=S)NCC2CCN(c3ccc(OC)cc3)C2)cc1 (stereo not given),-3.11%
13,Cc1ccc(C(=O)OC(C)CN2CCOCC2)cc1 (stereo not given),-3.53%
14,CCC(C)n1[nH]c(=O)c2c(C)cc(C)nc21 (stereo not given),2.95%
15,Cc1cccc(C)c1NC(=O)C1CCCN1C(=O)OC(C)(C)C (stereo not given),-0.82%
16,CC(C)C(C(=O)NC1CCCCC1)N(CC1CCCO1)C(=O)CNS(=O)(=O)c1ccc(F)cc1 (stereo not given),-0.74%
17,Cc1nc(NCc2ccccc2)c(C(N)=O)c2c1COC(C)(C)C2,22.3%
18,CCOC(=O)c1[nH]c2ccc(C)cc2c1N=C(C)N(C)C,1.43%
19,COc1ccc(-c2ccc(C(=O)NCCN3CCOCC3)c3occc23)c(C)c1,88.1% (active)
20,COc1ccc(C=C(C#N)C#N)c(CSc2ccccn2)c1,1.22%
21,Cn1nc(N)c2ncc(C(Cl)(Cl)Cl)nc21,-3.83%
22,CCCn1nc2cc(C(=O)NCc3ccccc3)ccc2c1OCC,57.5% (active)
23,Cc1cc(N=Nc2ccc3ccccc3c2)ccc1O,-3.13%

row,SMILES,inhibition
1,COc1ccc(-c2cc(C(=O)Nc3ccccc3O)c3ccccc3n2)cc1,28.8% (active)
2,CC(=O)NN1C(=O)c2ccccc2NC1c1ccccc1 (stereo not given),37.3% (active)
3,CCC1CCCCN1CCCNC(=O)c1cc2c(Cl)nc3ccccc3c2s1 (stereo not given),-4.11%
4,CC12CN3CCN(CC(C3)/C1=N\NC(=O)c1ccccc1N)C2,1.1%
5,CCCOc1ccc2c3c(c(=O)oc2c1OCCC)CCC3,16%
6,Cc1ccc(-c2cnc(C(O)c3cccc(C)c3C)[nH]2)cc1 (stereo not given),-6.24%
7,O=C(CCN1C(=O)C2C3CCC(C3)C2C1=O)Nc1ccc(Cl)cc1Cl (stereo not given),3.23%
8,O=C(OC1CCOC1=O)c1ccc(-c2nc3ccccc3s2)s1 (stereo not given),36.7% (active)
9,O=c1[nH]c(CN2CCOCC2)nc2scc(-c3ccccc3)c12,-0.65%
10,COc1ccc(NC(=O)C2(C)Cc3c(-c4cccc(NC(C)=O)c4)ccnc3O2)cc1 (stereo not given),5.4%
11,C=CCn1c(N)c(S(=O)(=O)c2cccs2)c2nc3ccccc3nc21,163% (active)
12,CC(C)CCNC(=O)CC1C(=O)N(Cc2ccccc2)C(C)c2nc3ccccc3n21 (stereo not given),-2.2%
13,N#Cc1ccccc1S(=O)(=O)N1CCN(Cc2c(O)ccc3ccccc23)CC1,2.66%
14,CC(=O)C(C)n1cnc2scc(-c3ccc(C)cc3)c2c1=O (stereo not given),-0.72%
15,Cc1cc(-c2cccs2)nc(-n2cccc2)n1,2.52%
16,O=S(=O)(Nc1ccc2[nH]ncc2c1)c1ccccc1Cl,-2.11%
17,Nc1ccc2c(c1)C(O)c1ccc(Cl)cc1-2 (stereo not given),0.95%
18,Cc1nc(NNC(=O)c2ccccc2)cc(-c2ccccc2)n1,1.26%
19,CC(=O)NC(CC(=O)Nc1nccs1)c1ccccc1 (stereo not given),6.36%
20,CSc1ccc(/C=N/N2CCN(Cc3ccccc3Cl)CC2)cc1,-4.01%
21,Cc1csc(NC(=O)C2CCN(S(=O)(=O)c3ccccc3)CC2)n1,-1.66%
22,CCOC(=O)C1CCN(C(=O)/C=C/c2cc(OC)c(OC)c(OC)c2)CC1,6.09%
